{"source": "PubChem BioAssay (NCATS)", "note": "Results filed as inconclusive are left out. Calls of active or inactive are those of the source. Calls come from the whole dose curve; as a rule, active = well fitted cell-killing curve with a large enough effect; inconclusive = small, poorly fitted or top-dose-only effect; inactive = flat fitted curve, though single readings scatter."}
{"experiment": "Cell Viability - LYMP2-014 (AID 983); note: nearly all actives have a fitted effect of over 50% in size", "details": "LYMP2-014 lymphoblastoid cells, viability qHTS; series mostly up to 92.2 µM", "text": "NIH Chemical Genomics Center [NCGC]\nNIH Molecular Libraries Screening Centers Network [MLSCN]\nNational Institutes of Environmental Health Sciences [NIEHS]\nNational Toxicology Program [NTP]\nWe have developed a 1536-well cell-based assay for quantitative high throughput screening (qHTS) against a number of cell lines to determine in vitro cytotoxicity of small molecules. This particular assay uses a human lymphoblastoid cell line (LYMP2-014) purchased from Coriell Institute for Medical Research.\nNCGC Assay Protocol Summary:\nThe CellTiter-Glo luminescent cell viability assay (Promega) is a homogeneous method to measure the number of viable cells in culture. The end point readout of this assay is based on quantitation of intracellular ATP, an indicator of metabolic activity, using the luciferase reaction. Luciferase catalyzes the oxidation of beetle Luciferin to oxyluciferin and light in the presence of ATP. The luminescent signal is proportional to amount of ATP present.\nUsing the CellTiter-Glo luminescent cell viability assay, the amount of cellular ATP was measured in the lymphoblastoid cell line with complete culture medium following compound treatment for 24 hours. The assay was performed in opaque white Kalypsys 1536-well plates. In the screen, tetraoctylammonium bromide was used as positive control. Library compounds were measured for their ability to cause acute toxicity in the cell line, as reflected by a decrease in intracellular ATP levels, in a concentration-dependent manner. […] AC50 values were determined from concentration-response data modeled with the standard Hill equation.\nqHTS protocol for CellTiter Glo lymphoblastoid cellular assay\n[Step] [Parameter] [Value] [Description]\n1. Reagent; 5 uL; 2500 lymphoblastoid cells/well\n2. Time; 5 hr; 37 C incubation\n4. Controls; 23 nL; Tetraoctylammonium bromide 6.4pM to 92 uM\n5. Time; 24 hr; 37 C incubation\n6. Reagent; 5 uL; CellTiter Glo reagent\n7. Time; 30 min; Room Temperature\n8. Detection; Luminescence; Viewlux plate reader\nKeywords: cell viability, cytotoxicity, lymphoblastoid cell line, luminescence, NTPHTS, NTPHTS_NCGC, NIEHS, DSSTox, MLSMR, MLSCN, NIH Roadmap, qHTS, NCGC"}
{"smiles": "N[C@@H](Cc1c[nH]c2ccc(O)cc12)C(=O)O", "outcome": "inactive"}
{"smiles": "Nc1ccn([C@H]2CC[C@@H](CO)O2)c(=O)n1", "outcome": "inactive"}
{"smiles": "O=c1c(-c2ccc(O)cc2)coc2cc(O)cc(O)c12", "outcome": "inactive"}
{"smiles": "Nc1c2c(nc3ccccc13)CCCC2", "outcome": "inactive"}
{"smiles": "Cc1cn([C@H]2C=C[C@@H](CO)O2)c(=O)[nH]c1=O", "outcome": "inactive"}
{"smiles": "O=c1[nH]cc(F)c(=O)[nH]1", "outcome": "inactive"}
{"smiles": "COc1ccc2[nH]cc(CCNC(C)=O)c2c1", "outcome": "inactive"}
{"smiles": "NS(=O)(=O)c1cc2c(cc1Cl)NCNS2(=O)=O", "outcome": "inactive"}
{"smiles": "Cn1c(=O)c2[nH]cnc2n(C)c1=O", "outcome": "inactive"}
{"smiles": "NCCS(=O)(=O)O", "outcome": "inactive"}
{"smiles": "Clc1ccc(C(c2ccccc2Cl)C(Cl)Cl)cc1", "note": "(stereo not drawn)", "outcome": "inactive"}
{"smiles": "CC(C)C(=O)Nc1ccc([N+](=O)[O-])c(C(F)(F)F)c1", "outcome": "inactive"}
{"smiles": "CC(C)NCC(O)c1ccc(O)c(O)c1", "note": "(stereo not drawn)", "outcome": "inactive"}
{"smiles": "COc1ccc2c(c1)c(CC(=O)O)c(C)n2C(=O)c1ccc(Cl)cc1", "outcome": "inactive"}
{"smiles": "Cn1c(=O)c2c(ncn2C)n(C)c1=O", "outcome": "inactive"}
{"smiles": "CCC1(c2ccccc2)C(=O)NCNC1=O", "outcome": "inactive"}
{"smiles": "Cc1cn([C@H]2C[C@H](N=[N+]=[N-])[C@@H](CO)O2)c(=O)[nH]c1=O", "outcome": "inactive"}
{"smiles": "Cc1ccc(-c2cc(C(F)(F)F)nn2-c2ccc(S(N)(=O)=O)cc2)cc1", "outcome": "inactive"}
